The values that follow come from the supplement of paper PMC10105736.

Holding throughout (experiment): MAPPIT interaction score (arbitrary units); higher = stronger binary interaction signal, active = hit call of the paper
In one assay the target is Uba4. The conditions noted are these: MAPPIT configuration: N-N; pair source set: Curagen_high_conf.
The target in a further assay is Usp16-45. The conditions noted are these: MAPPIT configuration: N-N; pair source set: Curagen_low_conf.
The target of a further assay is Vsx1. Conditions: MAPPIT configuration: N-C; pair source set: screen_3.
For another assay, the target named is Tsp74F. Conditions: MAPPIT configuration: N-C; pair source set: screen_3.
The target in the next assay is Trxr1. Conditions: MAPPIT configuration: N-N; pair source set: Finley_Y2H.
In the next assay the target is Xbp1. Conditions: MAPPIT configuration: N-N; pair source set: Curagen_low_conf.
In a further assay the target is TwdlW. The conditions noted are these: MAPPIT configuration: N-N; pair source set: Lit-BS-16.
A further assay addresses U4-U6-60K. The conditions noted are these: MAPPIT configuration: N-N; pair source set: DPIM.
In the next assay the target is Vha13. The conditions noted are these: MAPPIT configuration: N-C; pair source set: screen_4.

Values without a mark were called inactive.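 Rule for the calls: active = MAPPIT score above the 99th percentile of random reference set scores in the same batch; inactive = at or below it.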
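Note: HEK293T cells with Epo stimulation, STAT-responsive firefly luciferase reporter, fold induction versus unstimulated cells divided by the larger fold induction of two negative controls lacking either bait or prey.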

B1: Coa8 (protein)
chain: MNKCFRCQPRISLFQFSLPRCYAAVQPGCPPPQEKPVVGLPHKPDPKTVKCDYIGPPDAQSNLRPYVRHYGDEETRLARSLRLKRIEVEAWNTDFWTKHNKRFYEEKEDFIRLHKESGTSEVSADQMSHFYKAFLDKNWRIHIMYNISWYLKNFDILTLAAAVQLQRLLALAKRRS
B1: the MAPPIT interaction score in the assay with Uba4 is 2.52 (active).

B2: AdSS (protein)
chain: MSASATNGTHYEQLHQGRTKMYKSKVDVVLGAQWGDEGKGKVVDMLASDVDIVCRCQGGNNAGHTVVANGTEFDFHLLPSGVVNEKCVSVIGNGVVIHLPSLFDEVLKNEAKGLQHLENRLIISDRAHLVFDFHQHVDGMQEAEKGGKSLGTTKKGIGPAYSSKATRNGIRVGELLGDFNLFSEKFKSIVATHVRLFPSINVDVEAELARYKDYADKVRPYVKDTICFLHTALRNGKTILVEGANAAMLDIDFGTYPYVTSSNCSIGGVLTGLGLPPQTIGEVIGVVKAYTTRVGDGPFPTEQLNDIGDLLQTRGFEVGVTTKRKRRCGWLDIPLLKYTSLVNGYTCICLTKLDILDTLPEIKVAVAYKKPNGEKLDHFPGTIAELGNIEVEYAVLPGWQTSTEEVRNFKELPENAQSYVRLLESELSVPVRWVGVGKGRESIINVH
Take B2: the MAPPIT interaction score in the assay with Usp16-45 was 1.38.

B3: Mst87F (protein)
chain: MCCGPCGPCCGPCCGPCCGPCGPCGGGCGPCYGPNVCGPCYACGPCGGCYCGYPCC
On to B3, for which the MAPPIT interaction score in the assay with Vsx1 is 0.606.

B4: Surf4 (protein)
chain: MSIPNEYIAKTEDVAEQVIKRGKNVLPTVARLCLIATFFEDGLRMYIQWNEQREYMDMSWGCGKFLATVFVLVNLLGQLGGCGMVMARFKVDIAVGLLFFIVVLQTVAYSILWDFQFLLRNFALIGALLLVLAEARIEGRSLFAGVPSMGENKPKNFMQLAGRILLAFMFITLIRFELSVWQVIQDIIGSILMVLVVLGYKTKLSALILVALLTILNLYHNAWWTIPSYKPLRDFLKYDFFQTLSVIGGLLMIVSLGPGGVSMDEHKKKW
For the molecule B4, in the assay with Tsp74F, the MAPPIT interaction score is -0.232.

B5: CG7639 (protein)
chain: MPKSGRDGGASKDSKYDLSKISARVDRVNVSGLLRTHNDYVMRAADGLFKASNFQDLMLEAMSTKSYLHELGIFKDVSVHIDVSRGADASPQGYEVTFKGNEMSRMMGSAGTEIGQNEGSLRTELTIPNILGRGENISLQGSYSSTRANDLQLKFWKPFFHTRFKENRPEMSFSIFRQTDRFDISSFQTTNIGYLVDFSAHTMVGVDLTHSLQYENAIRDVGLLNKSVPFAIRDHCGPKLASLLRYSVVYDNRDGNVFPTRGIYLKSVNEYCGLGGNVAYTSSTAHGELNVPLFAGLVAQFCARVGVVKETKNTTQLPISSLFYCGGPLTLRGFKFGGAGPVVESTPIGAQSFWCTGAHLWAPLPFAGVFKNLASHFRMHFFYNIGNNNSFSTENMRSAFGMGLAVKLAERARIELNYCVPVRHQDTDRILNGFQFGIGYEFV
B5: the MAPPIT interaction score with Trxr1 was -0.0261.

B6: Ubc2 (protein)
chain: MSSTPAAGSAAEVATSSATSNAPSAPSTTASNVSNTSQPTTAGTPQARGGRGSNANGGASGSNAGGGDEPRKEAKTTPRISRALGTSAKRIQKELAEITLDPPPNCSAGPKGDNLYEWVSTILGPPGSVYEGGVFFLDIHFSPEYPFKPPKVTFRTRIYHCNINSQGVICLDILKDNWSPALTISKVLLSICSLLTDCNPADPLVGSIATQYLQNREEHDRIARLWTKRYAT
As to B6, the MAPPIT interaction score with Xbp1 was -0.108.

B7: RpS3 (protein)
chain: MNANLPISKKRKFVSDGIFKAELNEFLTRELAEDGYSGVEVRVTPSRTEIIIMATKTQQVLGEKGRRIRELTAMVQKRFNFETGRIELYAEKVAARGLCAIAQAESLRYKLTGGLAVRRACYGVLRYIMESGAKGCEVVVSGKLRGQRAKSMKFVDGLMIHSGDPCNDYVETATRHVLLRQGVLGIKVKVMLPYDPKNKIGPKKPLPDNVSVVEPKEEKIYETPETEYKIPPPSKPLDDLSEAKVL
In the case of B7, in the assay with TwdlW, the MAPPIT interaction score is -0.331.

B8: CG2034 (protein)
chain: MLSNLVVTKQKVVLVIDELNRERIAPKFIGSLLHEQGQGADTIKALPTGVSLKHVATFEALIDKYANNNTGSTTDSNSTGFNVILPTLADLLCYQTPAFIFGFLNRLRRSDNVRRVFLWASPQHLQDPHADYILAGCEYLAELVLRLESDKLLSLISRKPGGGVSNRRYSCEVSKTQFKVTPLDGGLPAGASPKQPSPEAEQTTEPASSTFKIELDEDEVLARNALTLPYERTSEPSEGNIIYTPDADDDFDEEDPDEDLCI
As for B8, the MAPPIT interaction score with U4-U6-60K is 0.24.

B9: Vha26 (protein)
chain: MALSDADVQKQIKHMMAFIEQEANEKAEEIDAKAEEEFNIEKGRLVQQQRLKIMEYYEKKEKQVELQKKIQSSNMLNQARLKVLKVREDHVSSVLDDARKRLGEVTKNQSEYETVLTKLIVQGLFQIMEPKVILRCREVDVPLVRNVLPAAVEQYKAQINQNVELFIDEKDFLSADTCGGVELLALNGRIKVPNTLESRLDLISQQLVPEIRNALFGRNVNRKFTD
For the molecule B9, in the assay with Vha13, the MAPPIT interaction score was 1.21.
